Source: PubChem
TLR9-MyD88 inh – blocks human TLR9 binding to MyD88 | Q9NR96+Q99836 | CHO BLA complementation TLR9-MyD88, CCF4 FRET ratio | inhibition, % at 4.98 µM | hit rate 0.21% among 340,000;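 active means inhibition above the mean over all tested compounds plus 3 SD, cut at about 21% in these data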
NOD2-RIPK2 inh – blocks binding of human NOD2 to RIPK2. AID 624267. O43353. inhibition, % at 4.98 µM. CHO BLA complementation NOD2-RIPK2, CCF4 ratio. hit rate 0.38% among 360,000; in the data active means inhibition above about 21%
ANO1 block – inhibitors of mouse TMEM16A calcium-activated chloride channel; Q8BHY3; normalized B-score (activity score, 25-100; higher = stronger inhibition) at 10 µM; HEK293 TMEM16A/YFP iodide influx fluorescence, ionomycin; hit rate 1.2% among 310,000;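 active means ratio plate-corrected score three or more library SD toward inhibition, starting fluorescence score within five deviations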;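 further: score derived from kinetic fluorescence span divided by baseline fluorescence per well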
Target sequence (Q8BHY3 whole entry, looked up): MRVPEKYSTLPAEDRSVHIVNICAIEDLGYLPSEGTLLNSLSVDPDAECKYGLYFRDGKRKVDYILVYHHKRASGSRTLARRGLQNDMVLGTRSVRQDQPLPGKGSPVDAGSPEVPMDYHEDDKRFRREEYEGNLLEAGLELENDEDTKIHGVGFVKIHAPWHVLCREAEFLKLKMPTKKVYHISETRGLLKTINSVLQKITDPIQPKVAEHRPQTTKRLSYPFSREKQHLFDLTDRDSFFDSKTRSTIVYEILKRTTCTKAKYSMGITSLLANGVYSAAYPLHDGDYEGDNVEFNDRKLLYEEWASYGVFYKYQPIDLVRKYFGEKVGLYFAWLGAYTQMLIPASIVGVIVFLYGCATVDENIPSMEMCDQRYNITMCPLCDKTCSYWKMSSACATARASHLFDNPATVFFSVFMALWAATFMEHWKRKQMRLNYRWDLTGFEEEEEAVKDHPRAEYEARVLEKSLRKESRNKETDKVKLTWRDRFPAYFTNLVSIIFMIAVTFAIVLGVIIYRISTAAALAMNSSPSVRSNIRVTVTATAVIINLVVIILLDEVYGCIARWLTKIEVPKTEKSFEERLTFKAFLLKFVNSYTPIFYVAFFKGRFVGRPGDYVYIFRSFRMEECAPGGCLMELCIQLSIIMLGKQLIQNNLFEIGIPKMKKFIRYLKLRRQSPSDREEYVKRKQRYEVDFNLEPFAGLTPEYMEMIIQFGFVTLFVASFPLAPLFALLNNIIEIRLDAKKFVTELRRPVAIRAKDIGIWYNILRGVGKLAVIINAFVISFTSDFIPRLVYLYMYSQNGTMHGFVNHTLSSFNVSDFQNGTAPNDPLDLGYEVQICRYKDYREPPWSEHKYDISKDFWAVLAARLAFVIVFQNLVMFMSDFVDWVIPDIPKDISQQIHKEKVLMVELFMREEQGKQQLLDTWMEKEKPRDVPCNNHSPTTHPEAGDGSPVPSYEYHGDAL
TLR4 MyD88 comp – TLR4-MyD88 interaction inhibition in cells; hit rate 0.18% among 200,000; O00206+Q99836; inhibition, % at 8.4 µM; HeLa CL3-4 TLR4/MyD88 BLA complementation, FRET ratio; in the data active means inhibition above about 25%
ANO1 activ – mouse TMEM16A channel activation, primary screen | AID 623877 | hit rate 0.3% among 340,000 | B-score at 10 µM | HEK293 TMEM16A/YFP-H148Q/I152L, iodide quench fluorescence; hits give low values;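 active means fluorescence-ratio B-score plate-corrected deviation score at least 3 library SD below zero, with starting fluorescence score within 5 deviations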;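 further: channel opened by trigger with iodide after compound preincubation; score built on the fluorescence ratio of max minus min over baseline; more negative score means more quench and so TMEM16A activation or potentiation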
m5-HT2A agonist – activates the mouse 5-HT2A serotonin receptor; P35363; CHO-K1 mHTR2A beta-arrestin complementation, luminescence; percent of 30 µM serotonin response; activation, % at 7.6 µM; hit rate 0.66% among 360,000; AID 624169;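 active means activation above a run cutoff, the mean activation of all tested compounds plus 3 SD, cut at about 14% in these data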
Each line names hits and unclear results; the compound was inactive in the other large screens. Sampled rows, rich in hits. Any-hit rate of the full collection: about 2.4%.

CCCc1ccc(OCCNC(=O)CC)cc1	none
COC(=O)c1cc(NC(=S)Nc2cc(Cl)cc(Cl)c2)cc(C(=O)OC)c1	ANO1 block 100
C=CCn1c(COc2cccc3cccnc23)nnc1SCC(=O)O	ANO1 activ -10
O=C(Nc1nnc(C2CC2)s1)C1COc2ccccc2O1 (configuration not stated)	none
O=C(O)c1cccc(NC(=S)N/N=C/c2ccccc2OCc2ccc(Br)cc2)c1	ANO1 block 25
COC(=O)c1c(C)[nH]c(C)c1-c1cccc([N+](=O)[O-])c1	ANO1 activ -7.7
Cc1cc(OCC(=O)NNC(=S)NC(=O)c2ccc(Br)o2)ccc1Cl	ANO1 block 25, ANO1 activ -4.6 (no result: TLR4 MyD88 comp)
COc1ccc(S(=O)(=O)N2CCCCCC2)cc1C(=O)OCC(=O)NC(C)(C)C	ANO1 activ -4.7
Cc1onc(-c2ccccc2Cl)c1C(=O)Oc1cc(N)n(S(=O)(=O)c2ccc(F)cc2)n1	ANO1 block 25
Cc1ccc(Oc2c(C(N)=O)cc([N+](=O)[O-])cc2[N+](=O)[O-])cc1	none
Nc1sc2c(c1C(=O)NC1CCS(=O)(=O)C1)CCCC2 (configuration not stated)	m5-HT2A agonist 22
CC(=O)OC[C@]1(OC(C)=O)C[C@@]23CC[C@H]4[C@@](C)(CCC[C@@]4(C)C(=O)O)[C@@H]2CC[C@@H]1C3	none
Cc1ccc(S(=O)(=O)NC(CC(C)C)C(=O)N2CCOCCOCCOCC2)cc1 (configuration not stated)	none (no result: TLR4 MyD88 comp)
Cc1cc(C)n(CCc2nc(-c3ccc(C(C)(C)C)cc3)cs2)n1	ANO1 block 25
O=C(COc1cccc2ccccc12)N/N=C/c1ccccc1OCc1ccc(C(=O)O)cc1	ANO1 block 100
COc1cc(/C=C/C(=O)OC[C@H]2O[C@H](OC3(CO)OC(CO)C(O)C3O)[C@H](O)[C@@H](O)[C@@H]2O)ccc1O (some centres not stated)	none (no result: ANO1 block, TLR4 MyD88 comp)
CN(C)c1nc(N)nc(-c2cccnc2)n1	none
COc1ccc(C2CC(c3ccccc3)=NN2C(=O)CCC(=O)O)cc1 (configuration not stated)	none (no result: TLR4 MyD88 comp)
CCN(Cc1ccccc1)C(=O)c1cc(-c2ccc(OC)c(OC)c2)nc2ccccc12	none (no result: TLR4 MyD88 comp)
CC(C)(C)OC(=O)C[C@@H]1C/C=C\C[C@@H](CC(=O)N(CCO)Cc2ccccc2)C(=O)NCCOC1=O	ANO1 activ -4.8 (no result: ANO1 block, TLR4 MyD88 comp)
CCCN(CCC)CC(O)Cn1cc(/C=C/C(=O)c2ccccc2)c2ccccc21 (configuration not stated)	none (no result: ANO1 block)
O=C(Nc1ccc2c(c1)OCO2)C1CCN(Cc2cc3c(cc2O)OCO3)CC1	none (no result: TLR4 MyD88 comp)
Cc1ccc2cc(C#N)c(N3CCCN(S(=O)(=O)c4ccc(F)cc4)CC3)nc2c1	ANO1 activ -9.6
O=C(COC(=O)c1cc(S(=O)(=O)N2CCCC2)ccc1O)Nc1ccc(SC(F)F)cc1	ANO1 activ -26 (no result: ANO1 block, TLR4 MyD88 comp)
COc1ccc(CCNc2nc(-c3ccccn3)cs2)cc1OC	ANO1 activ -6.2 (no result: TLR4 MyD88 comp)
Cc1cc(C)c2c(n1)nn1c(NCCOCCO)cc(C)nc21	none
C=CCn1c(-c2ccc(F)cc2)n[nH]c1=S	none
CCCCCCCCCCOC(=O)Cn1c(COc2ccccc2OC)[n+](C)c2ccccc21	ANO1 block 100, ANO1 activ -5.8 (no result: TLR4 MyD88 comp)
O=C(COc1ccccc1C(=O)O)Nc1ccc(SC(F)F)cc1	TLR4 MyD88 comp 25
Cc1ccc(SCC(=O)NNC(=O)c2ccccc2)cc1C	none (no result: TLR4 MyD88 comp)
CC(C)(C)c1ccc(S(=O)(=O)N2CCN(CC(=O)N3CC(=O)Nc4ccccc43)CC2)cc1	ANO1 activ -38 (no result: ANO1 block, TLR4 MyD88 comp)
Brc1ccc(COn2ccnc2)cc1	none (no result: ANO1 block)
Cc1ccccc1-c1nnc(SCC(=O)N(C)c2c(N)n(Cc3ccccc3)c(=O)[nH]c2=O)n1C	none (no result: TLR4 MyD88 comp)
O=C(COC(=O)c1cc[n+]([O-])cc1)Nc1ccc(SC(F)F)cc1	none (no result: TLR4 MyD88 comp)
COc1ccccc1N1CCN(CCNC(=O)Nc2cccc(C)c2C)CC1	ANO1 block 25
Cc1ccc([C@H]2C(C#N)=C(N)Oc3cc(C)oc(=O)c32)o1	ANO1 activ -4.6
Cc1cc(C(=O)COC(=O)c2ccc[nH]c2=O)c(C)n1C	none
Cn1c(=O)n(CC#N)c2ccccc21	none
